This note sets out measurements from PubChem BioAssay (NCATS).

Assay in all cases: Cytotoxic Profiling of Annotated Libraries Using Quantitative High-Throughput Screening (AID 1296008); note: nearly all actives have a fitted effect of over 60% in size
What all share (settings): Five cell lines viability, CellTiter-Glo ATP luminescence, 48-72 h; max response: stronger effect = lower value

In one experiment the test system is HaCat. The gist of the method:
(§1)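 Cytotoxicity was measured as CellTiter-Glo ATP luminescence, read after 10 min at room temperature. Compound treatment of the cells lasted 48 or 72 hr at 37 degrees Celsius in a qHTS format.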

Another experiment deals with KB-3-1. The gist of the method: as §1
A further experiment concerns NIH3T3. The gist of the method: as §1

Results filed as inconclusive are left out. Unmarked numbers belong to inactive results. Activity calls are given as the source filed them. Calls come from the whole dose curve; as a rule, active = well fitted inhibition curve with a large enough effect; inconclusive = small, poorly fitted or top-dose-only effect; inactive = flat fitted curve, though single readings scatter.
% is set by controls: 0 for no effect and ±100 for the full control effect; potency is the fitted concentration of half-maximal effect.

For the compound `C/C1=C\[C@H]2OC(=O)[C@@H](C)[C@@H]2CC/C(C(=O)O)=C/CC1`, the max response was -0.286% with HaCat, -0.178% in the experiment with KB-3-1 and -2.73% with NIH3T3.

Regarding `COc1cc2c(cc1OC)[C@@H]1[C@H](O)[C@@H](OC)C=C3CCN(C2)[C@H]31`, in the experiment on HaCat, the max response is -24.8%. Also, the Potency in the experiment on KB-3-1 was 7.18 µM (active); with NIH3T3, 3.6 µM (active).

For `Cc1ccc(NC(=O)C(=O)NC2CC(C)(C)NC(C)(C)C2)cc1`, the results for the max response in the experiment with HaCat, in the experiment with KB-3-1 and with NIH3T3 were -22.4%, -0.25% and -7%, respectively.

Take `C[C@@H]1O[C@@H](OC[C@H]2O[C@@H](Oc3cc(O)cc4c3C(=O)C(O)(Cc3ccc(O)cc3)O4)[C@H](O)[C@@H](O)[C@@H]2O)[C@H](O)[C@H](O)[C@H]1O` (some centres undefined): the max response was -8.78% with HaCat, 8.25% with KB-3-1 and 2.04% with NIH3T3.

With `CCOC(=O)Nc1cc(-c2ccc(C)c(NS(C)(=O)=O)c2)nn2c(C)nnc12`, the Potency in the experiment with HaCat is 0.651 µM (active); in the experiment with KB-3-1, 10.3 µM (active); with NIH3T3, 9.2 µM (active).

Consider `COc1ccc(C[C@H](N)C(=O)N[C@@H]2[C@H](O)[C@H](n3cnc4c(N(C)C)ncnc43)O[C@@H]2CO)cc1`, for which the Potency in the experiment with HaCat is 1.46 µM (active); in the experiment on KB-3-1, 0.731 µM (active); in the experiment on NIH3T3 it was 4.61 µM (active).

On to `COC(=O)CC(O)C1OC(c2ccccc2)C(O)C1O` (centres undefined), for which the results for the max response with HaCat, with KB-3-1 and in the experiment with NIH3T3 were -28.3%, 2.62% and -5.26%, respectively.

`CC1(CCOC2OC(CO)C(O)C(O)C2O)CCC23OC2(C1)C(O)CC1C(C)(C(=O)O)CCCC13C` (centres undefined): the values for the max response with HaCat, with KB-3-1 and with NIH3T3 were 3.2%, 8.97% and 0.419%, respectively.

With `CC(C)(O[C@@H]1O[C@H](CO)[C@@H](O)[C@H](O)[C@H]1O)C(OC(=O)/C=C\c1ccc(O)cc1)C(=O)OCc1ccc(O[C@@H]2O[C@H](CO)[C@@H](O)[C@H](O)[C@H]2O)cc1` (some centres undefined), the results for the max response in the experiment with HaCat and in the experiment with NIH3T3 were -19.6% and -27.1%, respectively. The result in the experiment on KB-3-1 was inactive.

Turning to `CC(C)=CCC[C@](C)(O[C@@H]1O[C@H](CO)[C@@H](O)[C@H](O)[C@H]1O)[C@H]1CC[C@]2(C)[C@@H]1[C@H](O)CC1[C@@]3(C)CC[C@H](O)C(C)(C)C3[C@@H](O[C@@H]3O[C@H](CO)[C@@H](O)[C@H](O)[C@H]3O)C[C@]12C` (some centres undefined), the results for the max response in the experiment with HaCat, with KB-3-1 and with NIH3T3 were 4.06%, 9.79% and -17.5%, respectively.

Consider `C[C@@H]1CC[C@]2(C(=O)OC3OC(CO)C(O)C(O)C3O)CC[C@]3(C)C(=CCC4[C@@]5(C)CC[C@H](O)[C@](C)(C(=O)O)C5CC[C@]43C)C2[C@]1(C)O` (some centres undefined), for which the results for the max response in the experiment on HaCat, with KB-3-1 and in the experiment on NIH3T3 were -8.63%, 4.37% and -0.137%, respectively.

Turning to `CC1(C)CC[C@]2(C(=O)O[C@@H]3O[C@H](CO)[C@@H](O)[C@H](O)[C@H]3O)CC[C@]3(C)C(=CCC4[C@@]5(C)C[C@@H](O)[C@H](O)C(C)(C)C5[C@H](O)C[C@]43C)[C@@H]2[C@@H]1O` (some centres undefined), the values for the max response with HaCat and in the experiment on NIH3T3 were 0.337% and -3.1%, respectively. Moreover, the result in the experiment on KB-3-1 was inactive.

For `O=C(O)C(O[C@@H]1O[C@H](CO[C@@H]2O[C@H](CO)[C@@H](O)[C@H](O)[C@H]2O)[C@@H](O)[C@H](O)[C@H]1O)c1ccccc1` (some centres undefined), the max response was -3.34% in the experiment with HaCat, 7.09% with KB-3-1 and 1.38% in the experiment on NIH3T3.

Turning to `CC1CCC2(C=O)C(CO)=CCCC2C1(C)CC(=O)O` (centres undefined), the max response was -1.16% in the experiment on HaCat, 2.85% in the experiment with KB-3-1 and -21.3% with NIH3T3.

As for `CC/C=C\[C@H](O)[C@H](O)C1=C(C)C(=O)[C@]2(O1)C(=O)N[C@@](OC)(C(=O)c1ccccc1)[C@@H]2O`, the max response in the experiment with HaCat was -9.21%; in the experiment with KB-3-1, 7.92%; with NIH3T3 it was 1.26%.

For `C=C(C(=O)O)C1CC(O)C2(C)CCCC(=C)C2C1` (centres undefined), the max response was -8.7% in the experiment on HaCat, -0.72% in the experiment on KB-3-1 and 2.65% in the experiment with NIH3T3.

For `O=C(NCc1ccccn1)Nc1nnc(-c2ccco2)o1`, the values for the max response in the experiment with HaCat, in the experiment with KB-3-1 and in the experiment with NIH3T3 were 1.95%, 3.97% and 3.06%, respectively.

Consider `CC(=O)O[C@@H]1c2c3c(cc(O)c2C(=O)O[C@@H]1C)O[C@@]1(C)[C@@H](O)C[C@H]2C(C)(C)C(=O)C=C[C@]2(C)[C@@H]1C3`, for which the max response in the experiment on HaCat is 3.68%; with NIH3T3, -3.36%. The result with KB-3-1 was inactive.

With `CC1(C)C=CN2C(=O)C3=CCCN3C(=O)[C@@H]2C[C@@]12Nc1ccccc1C2=O`, the max response was -4.92% with HaCat and -3.89% with NIH3T3. Also, the result in the experiment with KB-3-1 was inactive.

`CC1=C(C)C(=O)OC(C(C)C2CCC3C4CC=C5CC(OC6OC(COC7OC(CO)C(O)C(O)C7O)C(O)C(O)C6O)CC(O)C5(C)C4CCC23C)C1` (centres undefined): the max response in the experiment with HaCat is -17.7%; with KB-3-1 it was 8.05%; with NIH3T3 it was 3.09%.

As to `C[C@@H]1C[C@@H]([C@@H](O)C(C)(C)O)O[C@H]2C[C@@]3(C)C(=C12)C[C@H](O)[C@H]1[C@@]2(C)CCC(=O)C(C)(C)C2CC[C@@]13C` (some centres undefined), the max response in the experiment on HaCat is -11.9%; in the experiment with KB-3-1 it was 5.24%; in the experiment on NIH3T3 it was -0.489%.

For `CCC(CC)C(=O)Nc1sc2c(c1C#N)CCC(C(C)(C)CC)C2` (centres undefined), the max response with HaCat was 1.75%; in the experiment on KB-3-1, -9.22%; in the experiment on NIH3T3, 3.55%.

As to `CN[C@@H]1[C@H](O[C@H]2[C@H](O[C@@H]3[C@@H](O)[C@H](O)[C@@H](N=C(N)N)[C@H](O)[C@H]3N=C(N)N)O[C@@H](C)[C@]2(O)C=O)O[C@@H](CO)[C@H](O)[C@H]1O`, the figures for the max response in the experiment on HaCat and in the experiment with NIH3T3 were -17.2% and -1.39%, respectively. For the same compound, in the experiment on KB-3-1, the compound was called inactive.
